# Results filed as inconclusive are left out. Entries that show only a call come without a potency. Calls of active or inactive are those of the source. Unless noted, calls come from the whole dose curve; as a rule, active = well fitted curve in the direction sought with a large enough effect in the repeat runs; inconclusive = weak or mixed curves; inactive = no such curve, though single readings can be large; an effect the other way counts as inactive or inconclusive.
# Key:
# [1] = qHTS assay for small molecules that induce genotoxicity in human embryonic kidney cells expressing luciferase-tagged ATAD5 (AID 651632); details: HEK293T ATAD5-luciferase induction, 16 h; series mostly up to 83.3 µM; note: nearly all actives have a fitted effect of over 15% in size; note: potency is the fitted concentration of half-maximal effect
# How it was run: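 Test compounds were delivered by pin tool onto HEK293T reporter cells (2,000/well) expressing ATAD5 fused to luciferase. After 16 hr at 37C, 5% CO2, Amplite was added for 30 min at room temperature and luminescence was measured.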
# [2] = qHTS assay for small molecule agonists of the p53 signaling pathway - cell viability (AID 651633; calls by dose curve; note: nearly all actives have a fitted effect of over 30% in size; note: potency is the fitted concentration of half-maximal effect); details: p53RE-bla HCT-116 viability, ATP luminescence, 16 h; series mostly up to 83.3 µM
# How it was run: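 p53RE-bla cells were treated with compound for 16 hours at 37 C. Cytotoxicity was then measured as CellTiter-Glo luminescence after 30 min at room temperature.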
# [3] = qHTS assay for small molecules that induce genotoxicity in human embryonic kidney cells expressing luciferase-tagged ATAD5 - cell viability (AID 651634; calls by dose curve; note: nearly all actives have a fitted effect of over 25% in size; note: potency is the fitted concentration of half-maximal effect); details: HEK293T ATAD5-luc cells viability, CellTiter-Fluor, 15.5 h; series mostly up to 83.3 µM
# How it was run: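 Quantitative high-throughput format. HEK293T cells expressing ATAD5 fused to luciferase were plated at 2,000 cells/well and treated 15.5 hr with compound versus DMSO. Viability was determined by fluorescent live-cell protease substrate, 30 min at 37C.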
# [4] = qHTS assay for small molecule disruptors of the mitochondrial membrane potential - cell viability (AID 720634; calls by dose curve; note: nearly all actives have a fitted effect of over 20% in size; note: potency is the fitted concentration of half-maximal effect); details: HepG2 viability, ATP luminescence (CellTiter-Glo), 1 h; series mostly up to 83.2 µM
# How it was run: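 Same-well counter-screen: following the MMP dye addition, CellTiter-Glo was added to 1 hr compound-treated HepG2 cells and luminescence read after 30 min at room temperature.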
# [5] = qHTS assay to test for compound auto fluorescence at 590 nm (red) in HepG2 cells (AID 720674); details: HepG2 autofluorescence, red 540/590 nm, 1 h; series mostly up to 46 µM
# How it was run: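 Seeding: 2,000 HepG2 cells/well, MEM/10% FBS, overnight 37 C. Dosing: compound vs DMSO. Incubation: 1 hr, 37 C, 5% CO2. Read: fluorescence 540 ex/590 em, Rose Bengal sodium as red reference.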
# [6] = qHTS assay to test for compound auto fluorescence at 535 nm (green) in HepG2 cells (AID 720675); details: green autofluorescence 485/535 nm, 1 h; series mostly up to 46 µM
# [7] = qHTS assay to test for compound auto fluorescence at 460 nm (blue) in HEK293 cells (AID 720678); details: blue autofluorescence 405/460 nm; series mostly up to 46 µM
# How it was run: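 Measured: blue fluorescence (Ex 405/Em 460 nm) of compound-treated HEK293 cells, incubated overnight at 37C with 5% CO2 and scaled to triamterene equivalents.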
# [8] = qHTS assay to test for compound auto fluorescence at 590 nm (red) in HEK293 cells (AID 720679); details: red autofluorescence 540/590 nm; series mostly up to 46 µM
# How it was run: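 Using HEK293 cells at 2,000 per well, the screen added 23 nL of each compound after cell attachment and incubated overnight (37C, 5% CO2). The plate reader then captured red-label fluorescence, Ex/Em 540/590nm.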
# [9] = qHTS assay for small molecule disruptors of the mitochondrial membrane potential (AID 720635); details: HepG2 mitochondrial membrane potential, Mito-MPS dye ratio; series mostly up to 83.2 µM; note: potency is the fitted concentration of half-maximal effect
# How it was run: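 HepG2 cells exposed to compound 1 hr at 37C, then Mito-MPS dye 30 min. Ratio read of aggregate (540/590 nm) versus monomer (490/535 nm) fluorescence.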
SMILES,Potency [1],Potency [2],Potency [3],Potency [4],Potency [5],Potency [6],Potency [7],Potency [8],Potency [9]
CCN(CC)CCOCCOC(=O)C(CC)(CC)c1ccccc1,inactive,inactive,inactive,inactive,inactive,inactive,inactive,inactive,–
C[C@H](N)C(=O)N[C@@H](C)P(=O)(O)O,inactive,inactive,inactive,inactive,inactive,inactive,inactive,inactive,–
O=C(NNCNNC(=O)c1ccncc1)c1ccncc1,inactive,inactive,inactive,inactive,inactive,inactive,inactive,inactive,–
CCCCC(F)(F)[C@@]1(O)CC[C@H]2[C@@H](CC(=O)[C@@H]2CCCCCCC(=O)O)O1,inactive,inactive,inactive,inactive,inactive,inactive,inactive,inactive,–
COC(=O)CC[C@H](N)C(=O)O,inactive,inactive,inactive,inactive,inactive,inactive,inactive,inactive,–
CN[C@@H]1[C@H](O[C@H]2[C@H](O[C@H]3[C@H](O)[C@@H](O)[C@H](N=C(N)N)[C@@H](O)[C@@H]3N=C(N)N)O[C@@H](C)[C@]2(O)CO)O[C@@H](CO)[C@H](O)[C@H]1O,inactive,inactive,inactive,inactive,inactive,inactive,inactive,inactive,–
COc1c(O[C@@H]2O[C@H](CO)[C@@H](O)[C@H](O)[C@H]2O)cc2c(c1OC)-c1ccc(SC)c(=O)cc1[C@@H](NC(C)=O)CC2,inactive,inactive,inactive,inactive,inactive,inactive,inactive,inactive,–
CC(CN1c2ccccc2Sc2cccnc21)N(C)C (configuration not stated),inactive,inactive,inactive,inactive,inactive,inactive,inactive,inactive,–
N[C@H](CCC(=O)O)C(=O)O,inactive,inactive,inactive,inactive,inactive,inactive,inactive,inactive,–
NS(=O)(=O)c1cc2c(cc1Cl)NC(Cc1ccccc1)NS2(=O)=O (configuration not stated),inactive,inactive,inactive,inactive,inactive,inactive,inactive,inactive,–
CC#CCC(C)[C@H](O)/C=C/[C@@H]1[C@H]2c3cccc(CCCC(=O)O)c3O[C@H]2C[C@H]1O (some centres not stated),inactive,inactive,inactive,inactive,inactive,inactive,inactive,inactive,–
C[C@]12CC[C@@H]3c4ccc(O)cc4CC[C@H]3[C@@H]1CC[C@@H]2OP(=O)(O)O,inactive,inactive,inactive,inactive,inactive,inactive,inactive,inactive,–
CN(C)CCCN1c2ccccc2C(C)(C)c2ccccc21,inactive,inactive,inactive,inactive,inactive,inactive,inactive,inactive,–
CCN(CC)CCOc1ccc2nc(N(C)C)sc2c1,inactive,inactive,inactive,inactive,inactive,inactive,inactive,inactive,–
CC1C(=O)CC2C3(C)CCC2(C(C)C(=O)O)C(=O)C13 (configuration not stated),inactive,inactive,inactive,inactive,inactive,inactive,inactive,inactive,–
CO/N=C(\C(=O)N[C@@H]1C(=O)N2C(C(=O)O)=C(CSc3nnnn3C)CS[C@H]12)c1csc(N)n1,inactive,inactive,inactive,inactive,inactive,inactive,inactive,inactive,–
COc1ccc2c(c1)OC(C)(C)C(c1ccccc1)C2c1ccc(OCCN2CCCC2)cc1 (configuration not stated),inactive,29.8 µM (active),26.6 µM (active),inactive,inactive,inactive,inactive,inactive,–
CCCCCCCCCCCCCCCCCC(=O)OCC(C)O (configuration not stated),inactive,inactive,23.7 µM (active),inactive,inactive,inactive,inactive,inactive,–
C[C@H]1[C@@H](OC(=O)CCC(=O)O)O[C@@H]2OC3(C)CC[C@H]4[C@H](C)CC[C@@H]1[C@@]24OO3,inactive,inactive,2.37 µM (active),inactive,inactive,inactive,inactive,inactive,–
C=CC1=C(C)C2=CC3=NC(=C(CC(=O)[O-])C4=NC(=C(C)C4=C([O-])[O-])C=c4[n-]c(c(C)c4CC)=CC1=N2)C(CCC(=O)[O-])C3C.[Cu+2].[Na+].[Na+].[Na+] (configuration not stated),inactive,inactive,23.7 µM (active),inactive,inactive,inactive,inactive,inactive,–

SMILES,Potency [1],Potency [2],Potency [3],Potency [4],Potency [5],Potency [6],Potency [7],Potency [8],Potency [9]
COc1ccc(C2(C#N)CCC(C(=O)O)CC2)cc1OC1CCCC1 (configuration not stated),inactive,inactive,inactive,inactive,inactive,inactive,inactive,inactive,–
CC(C)CCC[C@@H](C)[C@H]1CC(=O)C2=C3CC[C@H]4C[C@@H](O)CC[C@]4(C)[C@H]3CC[C@@]21C,inactive,inactive,inactive,inactive,inactive,inactive,inactive,inactive,–
C=C(NC(=O)C(=C)NC(=O)c1csc(C2=N[C@@H]3c4csc(n4)[C@H]4NC(=O)c5csc(n5)[C@H]([C@](C)(O)[C@@H](C)O)NC(=O)[C@H]5CSC(=N5)C(=CC)NC(=O)C([C@@H](C)O)NC(=O)c5csc(n5)[C@]3(CC2)NC(=O)[C@H](C)NC(=O)C(=C)NC(=O)[C@H](C)NC(=O)C([C@@H](C)CC)NC2C=Cc3c([C@H](C)O)cc(nc3C2O)C(=O)O[C@@H]4C)n1)C(N)=O (some centres not stated),11.4 µM (active),inactive,inactive,inactive,inactive,inactive,inactive,inactive,–
NC(=O)C[C@@H](N)C(=O)O,inactive,inactive,inactive,inactive,inactive,inactive,inactive,inactive,–
CC[C@@H]1/C=C(\C)C[C@H](C)C[C@H](OC)[C@H]2O[C@@](O)(C(=O)C(=O)N3CCCC[C@H]3C(=O)O[C@H](/C(C)=C/[C@@H]3CC[C@@H](Cl)[C@H](OC)C3)[C@H](C)[C@@H](O)CC1=O)[C@H](C)C[C@@H]2OC,inactive,inactive,inactive,inactive,inactive,inactive,inactive,inactive,–
C/C1=C2N=C(/C=C3N=C(/C(C)=C4\[N-]C(C(CC(N)=O)C4(C)CCC(=O)NCC(C)OP(=O)([O-])OC4C(CO)OC(n5cnc6cc(C)c(C)cc65)C4O)C4(C)N=C1C(CCC(N)=O)C4(C)CC(N)=O)C(CCC(N)=O)C\3(C)C)C(CCC(N)=O)C/2(C)CC(N)=O.[CH3-].[Co+3] (configuration not stated),inactive,inactive,23.7 µM (active),inactive,inactive,inactive,inactive,inactive,–
CCOC(=O)Oc1c(OC)cc(C(=O)O[C@@H]2C[C@@H]3CN4CCc5c([nH]c6cc(OC)ccc56)[C@H]4C[C@@H]3[C@H](C(=O)OC)[C@H]2OC)cc1OC,inactive,inactive,inactive,10.1 µM (active),inactive,inactive,inactive,inactive,–
CCCCCCCCCCCCCCCC(=O)OCCC1CCN(CCCN2c3ccccc3Sc3ccc(S(=O)(=O)N(C)C)cc32)CC1,inactive,inactive,inactive,inactive,inactive,inactive,inactive,inactive,–
Cc1cc(C(=O)NNCc2ccccc2)no1,inactive,inactive,inactive,inactive,inactive,inactive,inactive,inactive,–
O=C(O)CC/C=C\CC[C@@H]1[C@@H](N2CCCCC2)[C@@H](O)C[C@@H]1OCc1ccc(-c2ccccc2)cc1,inactive,inactive,inactive,inactive,inactive,inactive,inactive,inactive,–
CCN(CC)CCOc1ccccc1OC,inactive,inactive,inactive,inactive,inactive,inactive,inactive,inactive,–
Cc1cc(-c2ccc(N=Nc3c(S(=O)(=O)O)cc4cc(S(=O)(=O)O)cc(N)c4c3O)c(C)c2)ccc1N=Nc1c(S(=O)(=O)O)cc2cc(S(=O)(=O)O)cc(N)c2c1O,inactive,inactive,26.6 µM (active),–,inactive,inactive,inactive,inactive,–
[O]=[Bi][O]C(=O)[O][Bi]=[O],inactive,inactive,inactive,inactive,inactive,inactive,inactive,inactive,–
CC(=O)OCC(=O)[C@@]1(O)[C@H](C)C[C@H]2[C@@H]3C[C@H](F)C4=CC(=O)C=C[C@]4(C)[C@H]3[C@@H](O)C[C@@]21C,inactive,inactive,inactive,–,inactive,–,inactive,inactive,inactive
Clc1cc(Cl)c(OCC#CI)cc1Cl,inactive,26.6 µM (active),–,9.44 µM (active),inactive,inactive,inactive,inactive,4.73 µM (active)
CO[C@H]1C=CO[C@@]2(C)Oc3c(C)c(O)c4c(O)c(c(/C=N/N5CCN(C6CCCC6)CC5)c(O)c4c3C2=O)NC(=O)/C(C)=C\C=C[C@H](C)[C@H](O)[C@@H](C)[C@@H](O)[C@@H](C)[C@H](OC(C)=O)[C@@H]1C,inactive,26.6 µM (active),21.1 µM (active),–,inactive,inactive,inactive,inactive,1.19 µM (active)
CCCCC/C=C\CCC(=O)N[C@H]1[C@H](Oc2c3cc4cc2Oc2ccc(cc2Cl)[C@@H](O[C@@H]2O[C@H](CO)[C@@H](O)[C@H](O)[C@H]2NC(C)=O)[C@@H]2NC(=O)[C@H](NC(=O)[C@@H]4NC(=O)[C@H]4NC(=O)[C@@H](Cc5ccc(c(Cl)c5)O3)NC(=O)[C@H](N)c3ccc(O)c(c3)Oc3cc(O)cc4c3)c3ccc(O)c(c3)-c3c(O[C@H]4O[C@H](CO)[C@@H](O)[C@H](O)[C@@H]4O)cc(O)cc3[C@@H](C(=O)O)NC2=O)O[C@H](CO)[C@@H](O)[C@@H]1O,inactive,inactive,inactive,inactive,inactive,inactive,inactive,inactive,–
CC(C)NCC(O)COc1ccccc1-n1cccc1 (configuration not stated),inactive,inactive,inactive,inactive,inactive,–,inactive,inactive,–
CCCc1nc(C(C)(C)O)c(C(=O)OCc2oc(=O)oc2C)n1Cc1ccc(-c2ccccc2-c2nn[nH]n2)cc1,inactive,inactive,inactive,–,inactive,inactive,inactive,inactive,inactive
CN1CCC(OC(=O)C(Oc2ccc(Cl)cc2)Oc2ccc(Cl)cc2)CC1,inactive,inactive,inactive,inactive,inactive,inactive,inactive,inactive,–

# — PubChem BioAssay (Tox21)
